Rows were chosen to be rich in hits. Some 2.4% of all compounds tested hit in one or more screens of this group.
C diff growth – C. difficile growth inhibition | Clostridium difficile clinical isolate growth, OD600, 24 h; hits give low values | growth activity, negative = inhibition, % at 16 µg/mL (by protocol) | actives 0.25% (n = 86,000) | AID 1259249;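 active means mean growth activity at or below -80% and every replicate also at or below -80%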
Pf Dd2 growth – inhibitors of Plasmodium falciparum Dd2 growth. actives 2.3% (n = 94,000). activity change, % at 10 µM. P. falciparum Dd2 growth, SYBR Green, 72 h; hits give low values; in the data active means activity change below about -80%
Numbers stand for hits; - = inactive; ? = inconclusive; . = not tested or not shown; ! = not active in a repeat.

SMILES	C diff growth	Pf Dd2 growth
CC(C)NC(=O)N1CC(=O)N2[C@H](CO)[C@@H](c3ccc(/C=C/c4ccccc4)cc3)[C@H]2C1	-	-
C[C@H]1CN([C@@H](C)CO)C(=O)c2cccc(NC(=O)CCCCCC(=O)Nc3ccccc3N)c2O[C@@H]1CN(C)Cc1ccncc1	-	-
C[C@H]1CCCCO[C@@H](CN(C)Cc2ccc3c(c2)OCO3)[C@@H](C)CN([C@@H](C)CO)C(=O)c2cc(NC(=O)Nc3cccc4ccccc34)ccc2O1	-	?
COc1ccc(S(=O)(=O)N(C)C[C@@H]2OCCCC[C@@H](C)Oc3ccc(NC(=O)Nc4ccc5c(c4)OCO5)cc3C(=O)N([C@@H](C)CO)C[C@@H]2C)cc1	-	-88.2
CCS(=O)(=O)N1CCC2(CC1)CN(S(=O)(=O)c1ccccc1)[C@@H](CO)c1c2c2ccc(OC)cc2n1C	-	-84
CC(C)NC(=O)N(C)C[C@@H]1OCCCC[C@H](C)Oc2ccc(NS(=O)(=O)c3ccccc3)cc2C(=O)N([C@H](C)CO)C[C@@H]1C	-	-
COc1ccc(S(=O)(=O)Nc2cccc3c2O[C@@H](CN(C)S(=O)(=O)c2ccc(OC)cc2)[C@@H](C)CN([C@H](C)CO)C3=O)cc1	-	-
C/C=C/c1ccc2c(c1)[C@@H]1[C@@H](CCN1S(=O)(=O)c1ccc(C)cc1)[C@@H](CO)N2	-	-
CN1c2ccc(Br)cc2[C@H]2[C@H](CCN2C(=O)Cc2ccccc2)[C@H]1CO	-	-
Cc1ccc(S(=O)(=O)N(C)C[C@H]2OCCCC[C@@H](C)Oc3ccc(NC(=O)Nc4ccc(C(F)(F)F)cc4)cc3C(=O)N([C@@H](C)CO)C[C@@H]2C)cc1	-	-
CCCNC(=O)N[C@H]1CC[C@@H](CC(=O)NC2CCCCC2)O[C@@H]1CO	-	-
O=C1NCC(=O)N2[C@@H]1C[C@@H](C(=O)NCc1ccc(F)cc1)[C@H]2c1ccc(O)cc1	-	.
COc1ccc(NC(=O)N[C@@H]2CC[C@H](CCNC(=O)Cc3ccncc3)O[C@H]2CO)cc1	-	-
COc1cccc(CN(C)C[C@@H]2OCc3ccccc3-c3c(n(C)c4ccccc34)C(=O)N([C@@H](C)CO)C[C@@H]2C)c1	-	-
C[C@@H]1CCCCO[C@@H](CN(C)C(=O)NC2CCCCC2)[C@H](C)CN([C@@H](C)CO)C(=O)c2cc(NC(=O)Nc3ccccc3)ccc2O1	-	-
CC(C)CC#Cc1cnc2c(c1)C(=O)N([C@@H](C)CO)C[C@H](C)[C@H](CN(C)C(=O)c1ccc(F)cc1)O2	-	-
CC(C)CC#Cc1ccc2c(c1)O[C@@H](CN(C)Cc1ccccc1)[C@@H](C)CN([C@H](C)CO)S2(=O)=O	.	-
COc1ccc(CN2CC3(CN(C(=O)Cc4ccccc4)C3)c3c([nH]c4cc(OC)ccc34)[C@@H]2CO)cc1	-	-85.7
C[C@@H]1CN([C@H](C)CO)C(=O)c2ccccc2-c2ccccc2CO[C@@H]1CN(C)Cc1ccc(C(F)(F)F)cc1	-	-87
C[C@@H]1CCCCO[C@@H](CN(C)S(=O)(=O)c2ccccc2)[C@@H](C)CN([C@H](C)CO)C(=O)c2cc(NC(=O)c3ccccc3)ccc2O1	.	-
N#C[C@H]1[C@@H](c2ccc(C#Cc3ccccc3F)cc2)[C@H](CO)N1C(=O)C1CCCC1	-	-
COCCNC(=O)C[C@H]1CC[C@@H]2[C@H](COC[C@H](O)CN2Cc2cccc(-c3ccncc3)c2)O1	-	-
COc1cccc(NC(=O)N(C)C[C@H]2Oc3cc(C#Cc4ccncc4)ccc3S(=O)(=O)N([C@H](C)CO)C[C@@H]2C)c1	-	-
Cc1ccc(S(=O)(=O)Nc2ccc3c(c2)CC(=O)N([C@H](C)CO)C[C@H](C)[C@@H](CN(C)C(=O)Nc2ccc(C(F)(F)F)cc2)O3)cc1	-	-
Cc1ccc(S(=O)(=O)N(C)C[C@@H]2OCCCC[C@@H](C)Oc3ccc(NC(=O)Nc4ccc(F)cc4)cc3C(=O)N([C@H](C)CO)C[C@@H]2C)cc1	.	-83.5
SMILES	C diff growth	Pf Dd2 growth
COc1ccc(NC(=O)N(C)C[C@H]2Oc3cc(-c4ccc(C)cc4)ccc3S(=O)(=O)N([C@H](C)CO)C[C@H]2C)cc1	-	-
C[C@H]1CN([C@@H](C)CO)C(=O)c2c(c3ccccc3n2C)-c2ccccc2CO[C@H]1CN(C)C(=O)c1cc(Cl)cc(Cl)c1	-	-88
COc1ccc(S(=O)(=O)N(C)C[C@@H]2Oc3c(NC(=O)CCCCCC(=O)Nc4ccccc4N)cccc3C(=O)N([C@H](C)CO)C[C@@H]2C)cc1	-	-85.5
C[C@@H]1CN([C@H](C)CO)C(=O)c2cc(NC(=O)Nc3cccc4ccccc34)ccc2O[C@@H](C)CCCCO[C@@H]1CN(C)Cc1ccc(C(F)(F)F)cc1	-	-87
CCC(=O)Nc1ccc2c(c1)C(=O)N(C)[C@H]1CC[C@@H](CC(=O)NC3CCCC3)O[C@@H]1CO2	-	-
O=C(C[C@H]1C[C@H]2c3cc(NC(=O)c4ccc5c(c4)OCO5)ccc3O[C@H]2[C@@H](CO)O1)NCc1ccccn1	-	-
O=C(CCN1CCCCC1)N[C@H]1CC[C@@H](CC(=O)N2CCC(Cc3ccccc3)CC2)O[C@@H]1CO	.	-
COc1ccc(C#Cc2cnc3c(c2)C(=O)N([C@H](C)CO)C[C@@H](C)[C@@H](CN(C)C(=O)c2ccccc2F)O3)cc1	-	-
CCC(=O)N[C@@H]1CC[C@H](CCNC(=O)Nc2ccc(C(F)(F)F)cc2)O[C@@H]1CO	.	-
C[C@@H]1CN([C@@H](C)CO)C(=O)c2cccc(NC(=O)Nc3ccccc3)c2O[C@H]1CN(C)Cc1ccc(C(=O)Nc2ccccc2N)cc1	-	-86.5
O=C(NCC[C@@H]1CC[C@@H](NC(=O)C2CC2)[C@@H](CO)O1)Nc1ccc(C(F)(F)F)cc1	-85	-
CC(=O)N1[C@H](CO)[C@H](c2ccc(-c3ccc(F)cc3)cc2)[C@@H]1CNC(=O)C1CC1	-	-
COc1ccc2c3c(n(C)c2c1)[C@H](CO)N(C(=O)Nc1cccc(F)c1)CC31CN(C)C1	-	-
COc1ccc(NC(=O)N(C)C[C@@H]2Oc3cc(-c4ccc(C)cc4)ccc3S(=O)(=O)N([C@@H](C)CO)C[C@@H]2C)cc1	-	-87.4
COc1ccc2c3c([nH]c2c1)[C@@H](CO)N(Cc1cccc(F)c1)CC31CCN(CC2CC2)CC1	-	-80
COc1ccc(S(=O)(=O)N(C)C[C@@H]2OCCCC[C@@H](C)Oc3ccc(NC(=O)CCC(F)(F)F)cc3C(=O)N([C@@H](C)CO)C[C@@H]2C)cc1	-	-81
C[C@@H]1CCCCO[C@H](CN(C)S(=O)(=O)c2ccccc2)[C@H](C)CN([C@@H](C)CO)C(=O)c2cc(NC(=O)Nc3ccc(F)cc3)ccc2O1	-	-
Cc1cc(C(=O)Nc2cccc3c2O[C@@H](CN(C)C(=O)NC2CCCCC2)[C@@H](C)CN([C@@H](C)CO)C3=O)n(C)n1	-	-
O=C(Nc1cccc(F)c1)N1CCCCN2[C@H](CO)[C@H](c3ccc(C#Cc4ccccc4)cc3)[C@@H]2C1	-	-82
CO[C@H]1CN(C)C(=O)c2ccc(NC(=O)CC(F)(F)F)cc2OC[C@@H](C)N(CC2CC2)C[C@@H]1C	.	-
Cc1ccc(S(=O)(=O)N(C)C[C@H]2OCCCC[C@H](C)Oc3ccc(NC(=O)Nc4ccc(C(F)(F)F)cc4)cc3C(=O)N([C@@H](C)CO)C[C@H]2C)cc1	-	-
CCC(=O)N(C)C[C@@H]1Oc2ncc(C#Cc3ccncc3)cc2C(=O)N([C@H](C)CO)C[C@H]1C	-	-

High-throughput results deposited in PubChem by Broad Institute.
